Drawing on PubChem BioAssay, this text covers activity for 42 compounds.

For assay [1], the target named is Tumor necrosis factor receptor superfamily member 10B (Homo sapiens) (UniProt O14763). As to the kind of experiment: viability loss of caspase-8 NB7 cells with TRAIL – with/without TRAIL, luminescence panel, confirmation (AID 651596). The settings on record: NB7 neuroblastoma + caspase-8, TRAIL sensitization, NB7 Caspase-8, with TRAIL, mean of runs, at 10 µM, stronger effect = higher value.
Sequence of Tumor necrosis factor receptor superfamily member 10B (Homo sapiens) (O14763 whole entry, looked up): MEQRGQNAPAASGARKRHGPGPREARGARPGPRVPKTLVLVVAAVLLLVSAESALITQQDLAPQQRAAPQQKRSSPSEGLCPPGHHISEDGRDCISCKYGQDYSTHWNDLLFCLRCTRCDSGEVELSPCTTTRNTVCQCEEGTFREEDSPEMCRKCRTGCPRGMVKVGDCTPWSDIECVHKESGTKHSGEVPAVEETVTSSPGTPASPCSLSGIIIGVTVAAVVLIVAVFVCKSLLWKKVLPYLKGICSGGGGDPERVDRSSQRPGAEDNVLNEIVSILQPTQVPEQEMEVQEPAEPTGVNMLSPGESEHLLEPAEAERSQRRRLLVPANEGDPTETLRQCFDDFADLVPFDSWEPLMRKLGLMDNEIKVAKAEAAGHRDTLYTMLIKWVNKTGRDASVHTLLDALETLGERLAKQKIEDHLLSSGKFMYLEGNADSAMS

Experiment in assay [2]: as above
To be noted: NB7 neuroblastoma + caspase-8, without TRAIL, NB7 Caspase-8, without TRAIL, mean of runs, at 10 µM.

As to `CCC(C)c1ccc2oc(-c3ccc(NC(=O)Cn4cnc5c(=O)n(C)c(=O)n(C)c54)cc3)nc2c1` (centres undefined), the activity is 85.3% in assay [1] and 66.9% in assay [2].
On to `Nc1c(N(CCC2=CCCCC2)C(=O)COc2ccc(F)cc2Cl)c(=O)[nH]c(=O)n1Cc1ccccc1`, for which the results for the activity in assay [1] and in assay [2] were 88.3% and 79.4%, respectively.
The corresponding values for `Cc1ccccc1C(=O)Nc1nnc(SCC(=O)NC2CC2)s1` are 48.7% and 45.2%.
The corresponding values for `Nc1nc(=S)c2ncn(C3OC(CO)C(O)C3O)c2[nH]1` (centres undefined) are 9.65% and 6.78%.
The corresponding values for `COc1ccc2nc(Nc3ccccc3)sc2c1` are 49.2% and 38.6%.
For `C#CCN(C[C@@H]1[C@@H](OC(=O)NCCCCCC)[C@@H](OC(=O)NCCCCCC)Cn2c(=O)ccc(=O)n21)S(=O)(=O)c1ccc(C)cc1`, the activity in assay [1] was 96.2%; in assay [2], 92.3%.
The corresponding values for `CCN(CC)C(=O)c1nn(-c2ccccc2)c2c1C1CCC2(C)C1(C)C` (centres undefined) are 15.1% and 8.65%.
Take `O=C(NC1CCCCC1)c1n[nH]c2c1CCCCC2`: the results for the activity in assay [1] and in assay [2] were 82.1% and 80.8%, respectively.
Take `COn1c(SC2CCCCC2)nc2ccccc2c1=O`: the activity in assay [1] stood at 60.3%; in assay [2], 60.1%.
The corresponding values for `O=[N+]([O-])c1ccc(-[n+]2ccc3ccccc3c2)c([N+](=O)[O-])c1` are 93.3% and 98.8%.
The corresponding values for `Cc1cc(C(=O)Nc2sc3c(c2C#N)CCC(C)C3)no1` (centres undefined) are 58.6% and 52.6%.
`Cc1ccc(C(=O)N/C(=C\c2ccc(-c3ccccc3[N+](=O)[O-])o2)C(=O)NCCN(C)C)cc1`: the results for the activity in assay [1] and in assay [2] were 42% and 99.7%, respectively.
The like results for `COc1ccc(-c2cc(-c3ccccc3)c(C#N)c(S(C)(=O)=O)n2)cc1` were, in that order, 79.3% and 96.9%.
On to `COc1ccccc1NC(CC(=O)c1ccccc1)C(=O)OCC(=O)c1ccc(C)c(C)c1` (centres undefined), for which the activity in assay [1] was 73.5%; in assay [2], 66.2%.
On to `CNC(=S)N1N=C(c2ccccc2)CC1c1ccc(Br)cc1` (centres undefined), for which the activity in assay [1] is -12.4%; in assay [2], -42.7%.
The corresponding values for `CN(C)c1ccc(Sc2ccc3nc(N)nc(N)c3c2)cc1` are 62.9% and 73%.
The corresponding values for `Cc1ccc(-c2cnn(-c3ccccc3)c2N)cc1` are 78.6% and 77%.
The like results for `C[C@@H](NC(=O)c1ncn2c1c(=O)[nH]c1ccc(Br)cc12)c1ccccc1` were, in that order, 20.2% and 13%.
For `CCN1CCN(c2ccc(S(=O)(=O)N3CCCCC3)cc2NC(=O)/C=C/c2ccc(OC(F)F)cc2)CC1`, the activity in assay [1] came to 3.5%; in assay [2] it was 5.28%.
`CN(C)S(=O)(=O)c1ccc(-c2cn3ccccc3n2)cc1`: the activity turned out to be 66.2% in assay [1] and 73.5% in assay [2].
The like results for `CC(=O)Nc1ccc(/C=N/Nc2nc3ccccc3[nH]2)cc1` were, in that order, 76.2% and 75.5%.
Take `CCc1nnc(NC(=O)CSc2nc(C)cc(C)c2C#N)s1`: the activity in assay [1] is 81.2%; in assay [2] it was 80%.
The like results for `Cc1ccc2nc(-c3cccc(N)c3)[nH]c2c1` were, in that order, 71.5% and 59.6%.
For the compound `Cc1cc(C(=O)COC(=O)c2cccn2C)c(C)n1Cc1ccco1`, the results for the activity in assay [1] and in assay [2] were 54.5% and 39.2%, respectively.
The like results for `CCOc1ccc(OCc2cccc(C(=O)N3CCOCC3)c2)cc1` were, in that order, 58.8% and 55.5%.
Consider `COC(=O)c1ccc2nc(NC(=O)C(C)(C)C)sc2c1`, for which the values for the activity in assay [1] and in assay [2] were 93.2% and 91.2%, respectively.
The like results for `O=C1Nc2ccccc2N(C(=O)c2c(F)cccc2F)C1c1nc2ccccc2[nH]1` (centres undefined) were, in that order, 47.6% and 60.3%.
Turning to `CCc1nnc(NC(=O)CSc2nc3c(cc2C#N)CCC3)s1`, the activity stood at 73.7% in assay [1] and 70.8% in assay [2].
The corresponding values for `Cc1cc(C)cc(NS(=O)(=O)c2ccc3c(c2)c(=O)n(C)c(=O)n3C)c1` are 79% and 82.2%.
The like results for `O=C(Nc1nnc(SCC(=O)N2CCOCC2)s1)c1ccccc1Cl` were, in that order, 72.6% and 78.2%.
The like results for `CCOc1ccc(C(=O)Nc2nnc(NC(=S)Nc3ccccc3)s2)cc1` were, in that order, 59.8% and 61.6%.
With `COc1cc(C(=O)Nc2nc3ccccc3[nH]2)ccc1OC(F)F`, the figures for the activity in assay [1] and in assay [2] were 78.9% and 69.4%, respectively.
The corresponding values for `O=C(CSc1nnc(NC(=O)c2ccccc2)s1)NCc1ccco1` are 64.5% and 73.1%.
Consider `CCN1CCN(CCNC(=O)c2ccc3c(c2)N(Cc2ccc(F)cc2)C(=O)/C(=C/c2ccccc2)S3)CC1`, for which the figures for the activity in assay [1] and in assay [2] were 53.4% and 80.5%, respectively.
The corresponding values for `CCc1ccc(-c2cn3nc(C)c(C)nc3n2)cc1` are 75.3% and 63.9%.
The like results for `CCCc1cc2c(=O)c(-c3ccc4c(c3)OCCO4)coc2cc1OC(=O)c1ccco1` were, in that order, 65.5% and 66.4%.
As to `Cc1cccc(CS(=O)(=O)c2ncc(Cl)c(C(=O)Nc3nnc(C(C)C)s3)n2)c1`, the results for the activity in assay [1] and in assay [2] were 93.5% and 86.1%, respectively.
Consider `O=C(Nc1nc2cc3c(cc2s1)OCO3)c1ccco1`, for which the activity in assay [1] came to 79.5%; in assay [2], 93.1%.
In the case of `Cc1cccc(C)c1NC(=O)C1CCN(S(C)(=O)=O)CC1`, the activity was 0.425% in assay [1] and -3.45% in assay [2].
Take `CCCCCCCN(C(=O)CCl)c1cccc(C)c1`: the activity in assay [1] and in assay [2] was 99% throughout.
With `O=C(N/N=C/c1ccc[nH]1)c1ccc(COc2cccc3cccnc23)cc1`, the activity in assay [1] was 71.5%; in assay [2] it was 90.3%.
The like results for `CC(C)CC(=O)Nc1nc2c(c(=O)[nH]1)CCCC2` were, in that order, 69.3% and 66.5%.
